Data from PubChem BioAssay (NCATS).
Values joined by “and” are separate entries in the source; they are usually repeats but may differ in a detail not shown here. Identical values can stand only once. Results filed as inconclusive are left out. Entries that show only a call come without a potency. Active and inactive are the calls of the source. Calls come from the whole dose curve; as a rule, active = well fitted inhibition curve with a large enough effect; inconclusive = small, poorly fitted or top-dose-only effect; inactive = flat fitted curve, though single readings scatter.

test: P-glycoprotein substrates identified in KB-8-5-11 adenocarcinoma cell line, qHTS therapeutic library screen (AID 1346987); details: KB-8-5-11 (P-gp overexpressing) viability, CellTiter-Glo, 72 h; series mostly up to 44.5 µM; note: nearly all actives have a fitted effect of over 65% in size
Procedure, shortened: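 P-gp-mediated resistance screen: KB-8-5-11 cells treated 72 h with compounds in dose-response. CellTiter-Glo viability.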
Potency is the fitted concentration of half-maximal effect.

Structure (SMILES) | Potency
C[C@]12CC[C@H]3[C@@H](CCC4=CC(=O)CC[C@@H]43)[C@@H]1CC[C@@H]2O | 2.91 µM (active) and 5.8 µM (active)
COc1ccc(OC)c(CC(C)N)c1 (centres undefined) | inactive
CC1N=C(N)OC1c1ccccc1 (centres undefined) | inactive
CNC(C)Cc1ccccc1OC (centres undefined) | inactive
O=C(N[C@H]1N=C(c2ccccc2F)c2cccc3c2N(CC3)C1=O)c1cc2ccccc2[nH]1 | inactive
CN(C)CCc1c[nH]c2cccc(O)c12 | inactive
CCOC(=O)NC(C)(C)Cc1ccc(Cl)cc1 | inactive
O=C(CCl)c1ccc(Cl)cc1Cl | 2.91 µM (active) and 11.2 µM (active)
O=C(O)CCCCCCNC1c2ccccc2CCc2ccccc21 | inactive
COc1cc(C[C@@H](C)N)c(OC)cc1Br | inactive
O=C(O)Cc1ccccc1 | inactive
CN(C)CCc1c[nH]c2ccccc12 | inactive
CCC(=O)OC1(c2ccccc2)CCN(C)CC1 | inactive
COP(=S)(OC)Oc1ccc(S(N)(=O)=O)cc1 | inactive
CN(C)CCc1c[nH]c2ccc(O)cc12 | inactive
COc1cc(CC(C)N)c(OC)cc1Br (centres undefined) | inactive
C[C@H]1CNCCc2ccc(Cl)cc21 | inactive
CCC(OC(C)=O)C(CC(C)NC)(c1ccccc1)c1ccccc1 (centres undefined) | 20 µM (active)
CCOP(=S)(OCC)O/N=C(\C#N)c1ccccc1 | inactive
CCC1(c2cnc[nH]2)Cc2ccccc2C1 | inactive

Structure (SMILES) | Potency
NC1(c2ccccc2)CCCCC1 | inactive
CC(Cc1ccc2c(c1)OCO2)NO (centres undefined) | inactive
CNC(C)Cc1ccc2c(c1)OCO2 (centres undefined) | inactive
CC[C@H]1C[C@@H]2C[C@H]3c4[nH]c5ccc(OC)cc5c4CCN(C2)[C@@H]13 | inactive
CN(C)C(=O)Oc1cc(OC(=O)N(C)C)cc(C(O)CNC(C)(C)C)c1 (centres undefined) | inactive
Cc1cccc(Cc2cnc[nH]2)c1C | inactive
Cc1nnc2n1-c1sc(CCc3ccc(CC(C)C)cc3)cc1C(c1ccccc1Cl)=NC2C (centres undefined) | 14.6 µM (active)
CCOC(=O)c1ncn2c1CN(C)C(=O)c1c(I)cccc1-2 | inactive
COc1ccc2[nH]cc(CCN(C(C)C)C(C)C)c2c1 | inactive
C[C@]12CC[C@H](O)CC1=CC[C@@H]1[C@@H]2CC[C@]2(C)C(=O)CC[C@@H]12 | inactive
Oc1ccc([C@H]2CNCc3c2ccc(O)c3O)cc1O | inactive
Cc1nc2ccccc2c(=O)n1-c1ccccc1Cl | inactive
COc1ccc2c3c1O[C@H]1[C@@H](O)C=C[C@H]4[C@@H](C2)N(C)CC[C@@]341 | inactive
COc1cc(CC(C)N)cc2c1OCO2 (centres undefined) | inactive
COc1ccc2c(C(=O)c3ccc(Cl)cc3)c(C)n(CC(=O)O)c2c1 | inactive
CCCCC1C(=O)NC(=O)N(C2CCCCC2)C1=O (centres undefined) | inactive
CCCCCCCCC(=O)NCc1ccc(O)c(OC)c1 | inactive
NC(=O)CN1CCCC1=O | inactive
Cc1nnc2n1-c1sc(CCC(=O)N3CCOCC3)cc1C(c1ccccc1Cl)=NC2 | inactive
